The text below walks through data of PubChem BioAssay (NCI).

Test systems include NCI-H23 lung; NCI-H226 lung; HOP-62 NSCLC; NCI-H460 lung; HOP-92 NSCLC; NCI-H522 lung; A549/ATCC NSCLC; 786-0 renal; COLO 205 colon; NCI-H322M lung.
Experiment in all cases: NCI-60 one-dose screen, 48 h (100 = growth as untreated, 0 = no growth, -100 = all killed)
Holding throughout (settings): 10 µM unless noted

The panel holds about 83,000 compounds, 20% with a hit somewhere; the sample as a whole holds those more often.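 Negative percent growth values reflect cell death: -40 means 40% of the cells present at the start died, and -100 means all died.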 A number with no mark means an inactive call. Activity calls are given as the source filed them. The calls were made as follows: active = growth percent below 10; inactive = the rest.

For the molecule `COc1ccc(/C=N\NC(=O)c2cc(-c3ccc(Br)cc3)n(-c3ccc(S(N)(=O)=O)cc3)n2)cc1`, the growth in the experiment with NCI-H23 lung is 71.7%; in the experiment on NCI-H226 lung, 77.8%; in the experiment on HOP-62 NSCLC, 48%; with NCI-H460 lung, 38.5%; in the experiment on HOP-92 NSCLC, 46.8%; in the experiment on NCI-H522 lung, 18.9%. The growth in the experiment on A549/ATCC NSCLC was 52.1%; with 786-0 renal it was 66.9%; in the experiment with COLO 205 colon, 62.2%.

Take `O=C1/C(=C\c2cccnc2)SC(=S)N1CCc1ccc(O)cc1`: the growth in the experiment on NCI-H23 lung is 50%; in the experiment with NCI-H226 lung, 94.2%; with HOP-62 NSCLC, 45.6%; with NCI-H460 lung it was 18.7%; with HOP-92 NSCLC, 27.4%; in the experiment with NCI-H522 lung it was 11.9%. In addition, the growth with A549/ATCC NSCLC is 93.9%; in the experiment with 786-0 renal, 39.1%; in the experiment on COLO 205 colon, 79.9%.

With `COc1ccc(C(=O)/C=C/c2c(C(F)(F)F)nc3sccn23)cc1OC`, the growth in the experiment with NCI-H23 lung was 22.7%; in the experiment on NCI-H226 lung it was 53.5%; in the experiment on HOP-62 NSCLC, 25%; in the experiment with NCI-H460 lung, -46.6% (active); in the experiment with HOP-92 NSCLC, 78.2%; in the experiment with NCI-H522 lung, 93.1%. In addition, the results for the growth in the experiment with A549/ATCC NSCLC, with 786-0 renal and in the experiment with COLO 205 colon were 73.8%, 32% and 27.3%, respectively.

`CCCCNC(=O)Oc1ccc2c(=O)c3sc4c(=O)c5ccccc5c(=O)c4c3c(=O)c2c1`: the growth was -47.6% (active) in the experiment with NCI-H23 lung; -89% (active) with NCI-H226 lung; -79.1% (active) in the experiment with HOP-62 NSCLC; -74.6% (active) with NCI-H460 lung; -30.4% (active) with HOP-92 NSCLC; -69.5% (active) with NCI-H522 lung. Further, the growth in the experiment with A549/ATCC NSCLC is -61.8% (active); in the experiment on 786-0 renal it was -37% (active); in the experiment with COLO 205 colon, -84.9% (active).

As to `Cc1ccc(N2CCN(C(=S)c3cccs3)CC2)cc1`, the growth is 104% with NCI-H23 lung; 94.9% in the experiment on NCI-H226 lung; 105% with HOP-62 NSCLC; 109% in the experiment with NCI-H460 lung; 74.8% in the experiment on HOP-92 NSCLC; 82.6% in the experiment on NCI-H522 lung. In addition, the growth with A549/ATCC NSCLC is 92.5%; in the experiment on 786-0 renal it was 90.3%; in the experiment on COLO 205 colon, 112%.

Take `NS(=O)(=O)c1cnccc1Oc1cccc2cccnc12`: the growth with NCI-H23 lung was 90.9%; in the experiment on NCI-H226 lung it was 97.3%; in the experiment with HOP-62 NSCLC, 86.8%; in the experiment with HOP-92 NSCLC, 78.4%; in the experiment on NCI-H522 lung it was 95.7%; with A549/ATCC NSCLC it was 94.6%. For the same molecule, the growth in the experiment on 786-0 renal was 97.7%; in the experiment with COLO 205 colon it was 103%.

Regarding `CCCCCS(=O)(=O)Nc1ccc(C(=O)O)cc1`, the growth with NCI-H23 lung is 102%; in the experiment on NCI-H226 lung, 98.9%; in the experiment on HOP-62 NSCLC, 98.2%; in the experiment on HOP-92 NSCLC, 105%; in the experiment on NCI-H522 lung, 75.4%; in the experiment with A549/ATCC NSCLC it was 87.4%. In addition, the growth in the experiment on 786-0 renal was 102%; in the experiment with COLO 205 colon, 104%.

For `COc1cc(/C=N/Nc2ncc(-c3cc4cc5c(cc4o3)OCO5)s2)cc(OC)c1OC`, the growth was 53% in the experiment with NCI-H23 lung; 76.9% in the experiment with NCI-H226 lung; 81% in the experiment on HOP-62 NSCLC; 56.7% in the experiment with NCI-H460 lung; 85.3% with HOP-92 NSCLC; 40% in the experiment with NCI-H522 lung. For the same molecule, the growth with A549/ATCC NSCLC was 37.6%; in the experiment with 786-0 renal, 84.5%; in the experiment on COLO 205 colon, 46.4%.

For `CCCCn1c(=O)c2c(nc(NCCc3ccc(O)c(O)c3)n2CCC)n(CCCC)c1=O`, the growth in the experiment with NCI-H23 lung was 87.1%; in the experiment with NCI-H226 lung, 87.7%; in the experiment on NCI-H460 lung it was 92.9%; in the experiment with HOP-92 NSCLC, 69.8%; in the experiment with NCI-H522 lung, -0.778% (active); in the experiment on A549/ATCC NSCLC it was 76.9%. For the same molecule, the growth with 786-0 renal was 81.3%; with COLO 205 colon, 70.3%.

For the molecule `COc1cc(/C=C/C(=O)N2CCN(C(=O)c3cc(OC)c(OC)c(OC)c3)CC2)ccc1OCCCN1C(=O)c2cccc3cccc(c23)C1=O`, the growth was 106% in the experiment on NCI-H23 lung; 87% in the experiment with NCI-H226 lung; 94.1% with HOP-62 NSCLC; 82.6% in the experiment on NCI-H460 lung; -0.534% (active) in the experiment on HOP-92 NSCLC; 65.4% in the experiment with NCI-H522 lung. Besides, the results for the growth in the experiment with A549/ATCC NSCLC, with 786-0 renal and in the experiment with COLO 205 colon were 85.3%, 73.1% and 116%, respectively.

In the case of `CCN(CC)CCCCCCNc1cc(OC)c(Cl)c2cccnc12`, the growth with NCI-H23 lung is 76.9%; with NCI-H226 lung, 78.7%; in the experiment with HOP-62 NSCLC it was 69.1%; in the experiment on NCI-H460 lung, 83.9%; in the experiment with NCI-H522 lung it was 81.1%; in the experiment on A549/ATCC NSCLC, 96.7%. The growth with 786-0 renal is 73.9%; with COLO 205 colon it was 55.1%.

As for `O=c1c2cc(F)ccc2sc2c(NCCN3CCCCC3)nc3ccccc3c12`, the growth with NCI-H23 lung was 65.6%; with NCI-H322M lung it was 70.9%; in the experiment with NCI-H460 lung it was 18.3%; with HOP-92 NSCLC it was 34.2%; in the experiment on NCI-H522 lung, 34.2%; with A549/ATCC NSCLC it was 59.1%. The growth in the experiment on 786-0 renal is 41%; in the experiment on COLO 205 colon, 48%.

Consider `COc1cc(-c2nc(N3CCN(C)CC3)c3ccccc3n2)cc(OC)c1OC`, for which the growth with NCI-H23 lung was 74.4%; in the experiment with NCI-H322M lung it was 84.4%; with HOP-62 NSCLC, 47.3%; in the experiment with NCI-H460 lung it was 84.5%; in the experiment on HOP-92 NSCLC, 44.3%; in the experiment on NCI-H522 lung, 8.58% (active). The growth was 72.5% in the experiment on A549/ATCC NSCLC, 47.5% in the experiment with 786-0 renal and 81.5% in the experiment with COLO 205 colon.

Turning to `CC(C)(C)n1cc(-c2ccnc(NCCCNS(=O)(=O)c3ccccc3)c2)c(-c2ccccc2)n1`, the growth in the experiment on NCI-H23 lung is 76.9%; in the experiment with NCI-H322M lung, 88.9%; with HOP-62 NSCLC it was 90.7%; in the experiment on NCI-H460 lung, 78.9%; with HOP-92 NSCLC, 24.5%; in the experiment on NCI-H522 lung it was 74.6%. Further, the growth in the experiment with A549/ATCC NSCLC was 63.5%; in the experiment with 786-0 renal, 56.4%; in the experiment on COLO 205 colon it was 57.4%.

As to `COC(=O)/C=C1\S/C(=N\NS(=O)(=O)c2ccc(C)cc2)N(c2ccccc2)C1=O`, the growth in the experiment with NCI-H23 lung is 102%; in the experiment on NCI-H322M lung, 99.6%; in the experiment on HOP-62 NSCLC, 99.4%; in the experiment on NCI-H460 lung, 104%; with HOP-92 NSCLC it was 91.4%; in the experiment with NCI-H522 lung, 91.9%. Moreover, the figures for the growth with A549/ATCC NSCLC, with 786-0 renal and in the experiment with COLO 205 colon were 98.6%, 108% and 121%, respectively.

For `O=C(COc1ccc(/C=C2\Oc3ccccc3C2=O)cc1)Nc1nc2ccccc2s1`, the growth was 48.5% with NCI-H23 lung; 118% in the experiment on NCI-H322M lung; 111% in the experiment with NCI-H460 lung; -90.4% (active) with HOP-92 NSCLC; -79.9% (active) with NCI-H522 lung; 68.3% with A549/ATCC NSCLC. Also, the growth in the experiment with 786-0 renal was 49%; in the experiment on COLO 205 colon, 91.5%.

As for `Cc1ccc(/C=C/c2c(C(=O)/C=C/c3ccc(Cl)cc3)c(C)nc3ccccc23)cc1`, the growth is 2.79% (active) with NCI-H23 lung; 51.7% in the experiment with NCI-H322M lung; 3.89% (active) in the experiment with HOP-62 NSCLC; -73.9% (active) with NCI-H460 lung; 0.669% (active) in the experiment on HOP-92 NSCLC; 5.16% (active) in the experiment with NCI-H522 lung. In addition, the results for the growth in the experiment with A549/ATCC NSCLC, in the experiment on 786-0 renal and with COLO 205 colon were 78.8%, -17.5% (active) and 6.99% (active), respectively.

On to `COc1ccc(S(=O)(=O)NCCNc2nccc(-c3c(-c4cccc(F)c4)nc4sccn34)n2)cc1`, for which the growth in the experiment with NCI-H23 lung is 56.3%; with NCI-H322M lung, 63%; with HOP-62 NSCLC, 73.4%; with NCI-H460 lung, 29%; in the experiment with HOP-92 NSCLC it was 71.8%; with NCI-H522 lung, 48.1%. The growth in the experiment with A549/ATCC NSCLC is 22.5%; with 786-0 renal, 43.1%; in the experiment on COLO 205 colon, 21.7%.
